# CYP2C19 activ – increases human CYP2C19 enzyme activity | recombinant CYP2C19, luciferin-H EGE luminescence; active compounds read high; 0 = fully inhibited enzyme, 1 = untreated enzyme | activation factor at 5 µM | 96,000 tested, under 10 active;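 active = activation factor of at least 2 at 5 µM in the primary screen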;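 also: 0 = wells with 2.5 mM tranylcypromine and 1 = vehicle-only wells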
# Target sequence (P33261 whole entry, looked up): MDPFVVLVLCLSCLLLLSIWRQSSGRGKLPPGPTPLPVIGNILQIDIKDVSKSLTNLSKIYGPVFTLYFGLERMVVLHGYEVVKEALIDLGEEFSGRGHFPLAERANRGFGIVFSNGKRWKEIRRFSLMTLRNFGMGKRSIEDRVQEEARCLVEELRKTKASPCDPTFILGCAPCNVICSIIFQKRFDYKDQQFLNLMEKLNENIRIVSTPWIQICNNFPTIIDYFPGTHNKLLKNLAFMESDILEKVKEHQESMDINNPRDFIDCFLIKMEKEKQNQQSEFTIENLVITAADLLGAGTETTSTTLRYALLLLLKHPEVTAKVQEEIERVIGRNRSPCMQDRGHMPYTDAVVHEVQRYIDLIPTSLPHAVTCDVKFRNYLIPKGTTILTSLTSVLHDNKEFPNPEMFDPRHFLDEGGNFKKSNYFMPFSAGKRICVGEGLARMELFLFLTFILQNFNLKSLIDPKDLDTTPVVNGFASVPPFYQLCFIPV
# CYP2C19 inhib – inhibitors of human CYP2C19 | P33261 | CYP2C19 Supersomes, luciferin-H EGE luminescence, 30 min | inhibition, % at 5 µM | 96,000 tested, 21% active;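 active = CYP2C19 inhibition above a set limit at 5 µM in the primary screen, cut at about 50% in these data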;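 also: plate controls were negative control wells for no effect and 2.5 mM tranylcypromine positive control for full effect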
# CYP2C9 inh – inhibitors of human CYP2C9; P11712; CYP2C9 Supersomes, luciferin-H conversion, luminescence; inhibition, % at 5 µM; 96,000 tested, 20% active;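 active = blocking of liver enzyme CYP2C9 beyond about 50% at 5 µM, limit read from the data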
# Measles CPE – protection of cells from measles virus. 140,000 tested, 1.5% active. Measles virus-infected cells, CPE protection, absorbance. protection (pct of control), % at 4 µM; in the data active = protection mostly above about 24%, no sharp cut-off; inactive = mostly below about 26%
# CYP2C9 act – CYP2C9 (human) activation. activation factor at 5 µM. recombinant CYP2C9, luciferin-H conversion, luminescence; active compounds read high; factor 1 = untreated enzyme, 0 = blocked. 96,000 tested, 1.4% active. P11712;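 active = activation factor of 2 or more for CYP2C9 at a 5 µM dose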;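 also: 0 = sulfaphenazole-blocked wells and 1 = vehicle-only wells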
# Active calls of the source: *; nt = not tested or not shown. A selection: hits, their analogues and other compounds. The true share with any hit is near 22%.
SMILES,CYP2C19 activ,CYP2C19 inhib,CYP2C9 inh,Measles CPE,CYP2C9 act
CCc1nc2oc3ccccc3c(=O)c2c(=O)n1Cc1ccccc1,1,3.4,4.3,3.8,1
C/C(=N\NC(=O)c1c[nH]c2ccccc12)c1ccc(C)o1,0.6,42.2,36.8,9.6,0.6
O=C(c1ccc(S(=O)(=O)N2CCCCCC2)cc1)N1CCN(c2ccccn2)CC1,0.9,7.5,69.4*,6.2,0.3
Cc1cc(C)n2c(SCc3c(C)noc3C)nnc2n1,nt,nt,nt,7.4,nt
c1ccc(Oc2nc(N3CCOCC3)nc(N3CCOCC3)n2)cc1,0.8,16.0,25.0,27.1,0.8
C=CCn1c(=O)c2c(nc3n2CCN3c2cccc(Cl)c2C)n(C)c1=O,0.9,8.0,45.1,7.2,0.5
CC(C)CNS(=O)(=O)c1ccc(CCC(=O)N2CCN(Cc3ccccc3)CC2)cc1,1,3.3,16.2,25.2,0.8
Cc1cc(NC(=O)c2ccccc2NS(=O)(=O)c2c(C)c(C)cc(C)c2C)no1,0.9,10.6,66.4*,8.1,0.3
COc1ccc(C(=O)CSC2=C(C#N)C3(CCCCC3)C(C#N)=C(N)N2)cc1,0,99.8*,98.0*,9.4,0
O=C(C(c1ccccc1)c1ccccc1)N1CCN(Cc2ccncc2)CC1,0.6,43.9,87.7*,4.9,0.1
COc1ccc(CNC(N)=O)cc1OC,1.1,-14.9,-8.1,26.6,1.1
CCOc1cccc(-c2nnc3sc(-c4cc(OC)c(OC)c(OC)c4)nn23)c1,0.6,36.3,62.9*,22.9,0.4
CCOCCN1CCN(c2c3c(nc4cc(-c5ccc(F)cc5)nn24)CCC3)CC1,0.9,13.8,50.5*,7.3,0.5
O=C(Nc1ccc2nc(-c3ccc(Br)o3)[nH]c2c1)c1ccco1,0.8,24.8,40.2,8.2,0.6
Cc1nnc(C)n1/N=C/c1cccc(Oc2ccccc2)c1,nt,nt,nt,6.2,nt
O=C(COc1cc(Cl)ccc1Cl)Nc1ccc2c(c1)CCC2,nt,nt,nt,9.8,nt
CC12CCC(C(=O)NCc3ccc4c(c3)OCO4)(OC1=O)C2(C)C (configuration not stated),0.4,55.9*,17.8,2.7,0.8
CCn1c(SCC(=O)N2CCCCC2)nc2c(c1=O)SC(C)C2 (configuration not stated),0.7,25.2,68.8*,9.9,0.3
Cc1[nH]n(-c2ccccc2)c(=O)c1/C=N/c1ccccn1,0.9,8.5,7.6,27.4,0.9
CNC(=O)c1ccccc1NC(=O)c1cccc(S(=O)(=O)N2CCC(C)CC2)c1,0.1,89.5*,73.0*,21.3,0.3
COc1ccc(CCNC(=O)COC(=O)c2cnccn2)cc1,0.6,35.1,19.2,4.3,0.8
O=c1[nH]c(CSc2nnc3ccccn23)nc2ccccc12,nt,nt,nt,2.9,nt
CCCCn1nnnc1SCC(=O)Nc1sc2c(c1C#N)CCCC2,0.8,19.6,28.5,17.4,0.7
Cc1ccc(N2/C(=N/c3nc(C)cc(C)n3)NC(=O)CC2C(=O)O)cc1 (configuration not stated),1,0.5,3.8,5.0,1
O=C(CSc1n[nH]c(-c2ccccc2)n1)Nc1ncc(Br)cc1Br,0.1,86.8*,88.0*,0.1,0.1
SMILES,CYP2C19 activ,CYP2C19 inhib,CYP2C9 inh,Measles CPE,CYP2C9 act
Cn1c(C(=O)OC(C(=O)NC2CCCC2)c2cccnc2)cc2sccc21 (configuration not stated),nt,nt,nt,5.3,nt
COc1ccc(C(CNC(=O)COc2ccccc2OC)N(C)C)cc1OC (configuration not stated),1.1,-11.3,-11.2,2.0,1.1
COc1ccccc1N1C(=O)CCC1(C#N)c1ccc(Br)cc1 (configuration not stated),0.4,59.4*,68.6*,2.6,0.3
Cc1ccc(SCc2ccc(C(=O)NCc3ccncc3)cc2)cc1,0.2,82.6*,99.2*,12.1,0
CCC(=O)c1c[nH]c(C(=O)NCCCn2ccnc2)c1,0.2,75.5*,82.9*,1.4,0.2
O=C(Nc1cccc(-c2nc3ccccc3[nH]2)c1)c1cccc(NC(=O)c2ccco2)c1,0.5,53.8*,70.2*,6.1,0.3
COc1cc(OC)c2c(C)cc(=O)oc2c1,1.1,-5.5,6.4,8.4,0.9
O=C(CCNS(=O)(=O)c1cccc2nsnc12)N1CCc2ccccc21,0.2,80.1*,43.6,2.4,0.6
COc1ccc(-c2nc(Cn3c(SCc4ccc(C)cc4)nc4ccncc43)c(C)o2)cc1OC,0.5,53.1*,52.9*,7.4,0.5
CCN(CC)C(=O)C(Sc1ccccc1)c1ccccc1 (configuration not stated),0.1,90.5*,12.3,60.8*,0.9
O=c1[nH]c(CN2CCCCC2)nc2ccccc12,1.1,-10.2,-14.0,1.8,1.1
Cc1[nH]n(-c2ccccc2)c(=O)c1C1(C(F)(F)F)C(=O)N(c2ccc(F)cc2)C2=C1C(=O)CC(C)(C)C2 (configuration not stated),0.7,26.3,77.6*,6.6,0.2
CCN(CC)CCCN1C(=O)C(=O)/C(=C(/O)c2ccccc2)C1c1cc(OC)ccc1OC (configuration not stated),1,1.0,0.7,nt,1
COc1cc(OC)cc(C(=O)Nc2ccc(-n3cnnn3)c(C)c2)c1,0.2,83.1*,92.3*,3.2,0.1
CC(NC(N)=O)C(=O)OCc1ccc(Cl)cc1Cl (configuration not stated),0.6,43.4,-40.7,2.3,1.4
Cc1cc(NCCCN2CCOCC2)n2nc(C)c(-c3ccccc3)c2n1,0.7,32.3,71.3*,5.6,0.3
CSc1nnc(-c2ccccc2N=Cc2c(C)[nH]n(-c3ccc4ccccc4c3)c2=O)c(=O)[nH]1,0.9,14.0,19.1,2.7,0.8
COc1ccc(/C=N/NC(=O)c2cccc([N+](=O)[O-])c2)cc1OC(=O)c1ccccc1,0.6,42.4,48.5,1.8,0.5
CCn1c(SC(C)C)nnc1-c1c[nH]c2ccccc12,0.2,80.8*,9.3,10.4,0.9
COc1ccc(CCn2c(C)cc(C(=O)CSc3nnnn3C)c2C)cc1,0.6,40.9,18.7,16.1,0.8
CCCCn1c(NC(=O)c2ccc(Br)o2)c(S(=O)(=O)c2ccccc2)c2nc3ccccc3nc21,0.9,9.2,83.3*,27.0,0.2
CCN(CC)CCCNC(=O)c1cc2c(=O)n(C)c3ccccc3c2n1C,1.1,-5.0,-0.8,3.6,1
C=CCOc1cccc(/C=N/NC(=O)CN(c2cc(Cl)ccc2OC)S(=O)(=O)c2ccc(C)c([N+](=O)[O-])c2)c1,nt,nt,nt,37.1,nt
O=C1C2C3C=CC([C@@H]2C(=O)N1Cc1cccnc1)C31CC1 (some centres not stated),0.3,72.1*,6.3,45.0*,0.9
COc1ccc(-c2cc(=O)n(-c3ccc([N+](=O)[O-])cc3)[nH]2)cc1,nt,nt,nt,2.1,nt

# Bioassay records: PubChem BioAssay, several laboratories
